Myeloid diff 2: myeloid differentiation induction; calls only at 10 µM; ER-HoxA9 myeloid progenitors, lysozyme-GFP differentiation, flow cytometry; AID 624256; 1% of 360,000 active;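 active = normalized GFP-positive differentiation at or above the plate's own cutoff, the solvent-only control mean plus 3 SD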;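 note: cells exposed to compound for four days before flow analysis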
IDE cell inh: inhibitors of human insulin-degrading enzyme in cells; P14735; HEK cells, FAbetaB cleavage, fluorescence polarization; AID 434962; inhibition, % at 5.59 µM; 0.41% of 320,000 active;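 active = percent inhibition above the average of all tested compounds plus 3 SD, set per screening campaign, cut at about 16% in these data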;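 note: IDE supplied by intact live HEK cells; FP after avidin binding of uncleaved biotin substrate so inhibition keeps polarization high; 0% = DMSO wells and 100% = 60 µM reference IDE inhibitor Ii1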
TPT1 inhibitor: C. albicans TPT1 enzyme inhibition; recombinant caTPT1, FP RNA substrate dephosphorylation; inhibition, % at 5 µM; 0.81% of 300,000 active;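 active = inhibition above the mean of all tested compounds plus 3 SD, set per screening campaign, cut at about 24% in these data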;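 note: plate controls were DMSO alone for no effect and ferristatin control at 100 nM for full effect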
IDE cell activ: boosts human insulin-degrading enzyme activity in HEK cells | 0.073% of 340,000 active | P14735 | activation, % at 5.96 µM | FAbeta-B cleavage, fluorescence polarization; 0% vehicle, 100% cell-free pure enzyme wells;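 active = activation above the mean of all tested compounds plus 3 SD, set per screening campaign, cut at about 17% in these data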
CRFBP-R2 agonist: CRF-BP/CRF-R2 complex agonism | HEK293 CRF-R2/CRF-BP, calcium dye fluorescence (FLIPR); percent of saturating CRF peptide response | activation, % at 13.2 µM | 0.46% of 350,000 active | AID 588473;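 active = activation of at least 50%, plus an integration ratio under a set limit after plate pattern correction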;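 note: plate controls were neutral control wells without compound for no effect and CRF at EC100 for full effect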
CRFR2-BP antag: antagonists of CRF-binding protein/CRF-R2 receptor complex; HEK293 CRF-R2/CRF-BP, CRF-induced calcium fluorescence; inhibition, % at 11.8 µM; 0.59% of 350,000 active;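 active = inhibition of the ligand-induced calcium signal above about 50% at the single tested concentration, limit read from the data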
Active calls of the source: *; i = inactive; ? = inconclusive; · = not tested or not shown; + = active, no number. In the library only some 2.6% were active in any assay of this set; here they are far more common.

SMILES | Myeloid diff 2 | IDE cell inh | TPT1 inhibitor | IDE cell activ | CRFBP-R2 agonist | CRFR2-BP antag
Cc1nc2ccc3nc(NC(=O)c4ccc5c(c4)OCCO5)sc3c2s1 | i | -7 | 10 | 1 | 2 | -20
COC(=O)c1cc2sc(Cl)cc2n1CC(=O)Nc1ccc(OC)c(OC)c1OC | i | -4 | 1 | 8 | 55* | -51
COc1cc(-c2ccc3cc(OC)c(OC)c(OC)c3c2)cc(OC)c1OC | i | · | · | · | 1 | 58*
CCOC(=O)/C=c1/s/c(=C/c2ccc3cc(OC)ccc3c2)c(=O)n1CC(=O)NCc1ccc2c(c1)OCO2 | i | · | · | 8 | 64* | -11
O=C(CSc1nc(C2CC2)nc2ccccc12)N1CCc2ccccc21 | i | · | · | 1 | -8 | 11
O=C(Cc1ccc([N+](=O)[O-])cc1)N/N=C/c1ccc([N+](=O)[O-])o1 | + | 5 | 5 | 4 | 1 | 4
Cc1nc(NCCc2ccccc2)c(C#N)c(C)c1[N+](=O)[O-] | i | 9 | 0 | 3 | -1 | -22
CCOC(=O)c1c(CSC(=N)N)n(C)c2cc(Br)c(OC(C)=O)cc12 | i | -5 | -4 | 1 | 1 | -22
Nc1nn2c(-c3ccccc3)cc(=O)[nH]c2c1N=Nc1ccc(Br)cc1 | i | · | · | 0 | -1 | 73*
CCN1CCN(CCNC(=O)c2ccc(/C=C3/Sc4ccccc4N(Cc4cccc(Cl)c4)C3=O)cc2)CC1 | i | 6 | -1 | 38* | 5 | -7
COC(=O)c1ccc(CN2C(=O)C(C)N(C(=O)c3c(F)cccc3F)c3ccccc32)cc1 (centres undefined) | i | -2 | 3 | 0 | -1 | 58*
COc1ccccc1CN1C(=O)CN(C2CCCC2)C(=O)C1c1ccc(F)cc1 (centres undefined) | + | -3 | -1 | 5 | -1 | -27
CCOc1ccc(N2C(=O)c3ccc(C(=O)OCC(=O)N(CC)C4CCS(=O)(=O)C4)cc3C2=O)cc1 (centres undefined) | i | 0 | -1 | 0 | 1 | 6
CC(C)NC(=S)N/N=C/c1c[nH]c2ccccc12 | i | -2 | 1 | 2 | -2 | -33
O=[N+]([O-])c1cc(C2Nc3cccc4cccc(c34)N2)ccc1Cl | + | 0 | 3 | -7 | -2 | -4
CN1C[C@@H]2[C@@H]3C(=O)N(C)C(=O)[C@@H]3[C@](Cc3ccccc3)(C1=O)N2C(=O)c1ccccc1 | + | · | · | -1 | 0 | -6
Cn1c(COc2ccccc2)nnc1SCC(=O)c1cccc([N+](=O)[O-])c1 | i | -2 | -3 | 1 | 1 | 59*
CC(=O)Oc1ccccc1C(=O)OCCN=C1NS(=O)(=O)c2ccccc21 | i | 6 | 0 | 0 | 0 | -7
CCCc1nc(SCc2ccc(Cl)cc2Cl)n[nH]1 | i | 4 | 0 | 7 | 0 | 59*
CC(C)Oc1ccc(/C=N/NC(=O)C(CSCc2ccccc2)NC(=O)c2ccc([N+](=O)[O-])cc2)cc1 (centres undefined) | i | 2 | 4 | 0 | 104* | -46
COc1ccc(-c2noc(C(=O)NCc3ccc(F)cc3)n2)cc1OC | i | 0 | 1 | 2 | 0 | 60*
O=C(CN1C(=O)/C(=C/c2cccc(Br)c2)SC1=S)N1CCCC1 | ? | 4 | -1 | -5 | -4 | -15
Cc1c2cc(O)c(=O)cc-2oc2cc(O)c(O)cc12 | + | 8 | -25 | -24 | 18 | -22
O=C1/C(=N\S(=O)(=O)c2cccs2)C([n+]2cccc(Cc3ccccc3)c2)=C([O-])c2ccccc21 | i | -11 | -74 | · | 62* | -62
CCC(=O)N(C)C[C@H]1Oc2cc(-c3ccccc3F)ccc2S(=O)(=O)N([C@H](C)CO)C[C@H]1C | i | · | · | · | -1 | -4
SMILES | Myeloid diff 2 | IDE cell inh | TPT1 inhibitor | IDE cell activ | CRFBP-R2 agonist | CRFR2-BP antag
CC(C)CNC(=O)c1cccc(NC(=O)C(C)Oc2ccccc2)c1 (centres undefined) | i | 7 | 0 | 3 | 3 | -4
COc1cccc(C(=O)c2c(C)c(CCC#N)n3ccccc23)c1 | i | 2 | -3 | 4 | 1 | 8
Cc1ccc(S(=O)(=O)NC(C(=O)Oc2ccc3ccc(=O)oc3c2)c2ccccc2)cc1 (centres undefined) | i | 12 | 1 | -3 | -1 | -7
Cc1ccc(NC(=O)/C=C/c2ccc3c(c2)OCO3)nc1 | + | 0 | 1 | 6 | -2 | 27
COc1ccc(-c2csc3ncnc(Sc4nnnn4C)c23)cc1 | + | 3 | · | 0 | -1 | -1
Cc1ccc(S(=O)(=O)N[C@H](C(=O)Oc2ccc3c(C(F)(F)F)cc(=O)oc3c2)c2ccccc2)cc1 | i | 3 | -15 | -5 | 69* | -20
c1ccc(-c2csc(CN3CCCCC3)n2)cc1 | i | · | · | 2 | 0 | -10

Screening data (PubChem)
